Data on 56 compounds can be found in PubChem BioAssay AID624465 (National Center for Advancing Translational Sciences (NCATS), 2012).

About 300 (0.083%) of roughly 360,000 compounds were called active. Rule as the data show it: active = activation above about 40%; inconclusive = between about 15% and that limit; inactive = weaker than that. This excerpt belongs to a sample that is enriched for actives.

The target in the experiment is D(2) dopamine receptor (Homo sapiens) (UniProt P14416). Nature of the experiment: Beta-Arrestin HTS for Positive Allosteric Modulators of the Human D2 Dopamine Receptor: Agonists. The conditions noted are these: DiscoveRx PathHunter D2 beta-arrestin, luminescence, 90 min; stronger effect = higher value; 100% = 57 uM dopamine signal. From the text: There is great interest in identifying small molecule ligands for G-protein coupled receptors (GPCRs) as nearly 50% of all FDA-approved drugs target these important receptor proteins. […] Amongst the dopamine receptors (DARs), the D2 is arguably one of the most validated drug targets in neurology and psychiatry. For instance, all receptor-based antiparkinsonian drugs primarily work via stimulating the D2 DAR, whereas all FDA-approved antipsychotic agents are antagonists of this receptor. The D2 DAR is also therapeutically targeted in other disorders such as restless legs syndrome, tardive dyskinesia, Tourette's syndrome, and hyperprolactinemia.
Sequence of D(2) dopamine receptor (Homo sapiens) (P14416 whole entry, looked up): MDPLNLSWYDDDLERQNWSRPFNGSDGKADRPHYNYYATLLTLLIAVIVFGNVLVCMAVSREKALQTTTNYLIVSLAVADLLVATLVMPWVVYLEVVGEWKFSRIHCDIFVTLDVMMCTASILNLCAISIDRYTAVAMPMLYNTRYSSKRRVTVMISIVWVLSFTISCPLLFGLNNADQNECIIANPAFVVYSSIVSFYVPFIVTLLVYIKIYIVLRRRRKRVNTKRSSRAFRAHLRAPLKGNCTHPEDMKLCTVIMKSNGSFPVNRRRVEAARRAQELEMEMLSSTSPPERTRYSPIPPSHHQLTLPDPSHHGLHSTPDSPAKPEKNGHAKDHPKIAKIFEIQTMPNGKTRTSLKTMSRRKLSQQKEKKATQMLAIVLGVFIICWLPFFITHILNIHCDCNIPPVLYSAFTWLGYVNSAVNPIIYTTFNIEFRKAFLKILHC
To this end, a miniaturized qHTS screen was developed to be screened against the Molecular Libraries Small Molecule Repository (MLSMR). This assay seeks to identify agonists against the D2 DAR.
NIH Molecular Libraries Probe Production Network [MLPCN]
NIH Chemical Genomics Center [NCGC]
PI Name: David Sibley, National Institutes of Neurological Disorders and Stroke
DiscoveRx D2 cells were thawed from frozen stock and seeded at 2,100 cells/ 3 uL/well media (DiscoveRx Plating Reagent 2) with MultiDrop Combi dispenser (Thermo Scientific, Logan, UT) onto white tissue culture treated 1536-well Aurora plates (Brooks Automation, Chelmsford, MA) and allowed to attach overnight at 37 deg C, 5% CO2. Next, 23 nL/well of compound solutions in DMSO were added with a pintool transfer (Kalypsis, San Diego, CA). As the positive control, 1 uL/well dopamine (EC100, 57 uM final concentration) diluted in buffer (HBSS + 10 mM HEPES + SMB + 0.1% Tween-20) was dispensed to 1 column of each plate. The rest of the plate was dispensed with buffer only, 1 uL/well as well. The cells were stimulated by compounds or dopamine control for 90 minutes at 37 deg C, 5% CO2, after which 1.5 ul/well of DiscoveRx detection reagent was added with BioRAPTR FRD dispenser. The detection reagent was prepared by mixing of Galacton Star Substrate, Emerald II solution and PathHunter buffer (supplied by the assay kit) together at 1:5:19 proportion accordingly just prior to dispensing. The plates were incubated at ambient temperature for 1 hour and then the luminescent signal was read on ViewLux plate reader (PerkinElmer, Waltham, MA).
Take `O=C(NCCO)c1cccc(-c2cccc3nccn23)c1`: the activation is -5% (inactive).

With `c1cnc(N2CCN(c3ccc4ccccc4n3)CC2)nc1`, the activation is -9.01% (inactive).

As to `COc1ccc(C2=Nc3ccccc3NC(=O)C2N(C(=O)c2cc3ccccc3[nH]2)c2ccccc2)cc1` (stereo unspecified), the activation is 2.65% (inactive).

`O=C(Nc1ccc(N2CCOCC2)nc1)c1c(F)cccc1F`: the activation was -1.59% (inactive).

For `O=C(CN(C(=O)CNC(=O)c1cccs1)c1cccc(F)c1)NC1CCCCC1`, the activation was -1.63% (inactive).

Turning to `O=C1CCC(C(=O)Nc2ccc(OC(F)F)cc2)N1` (stereo unspecified), the activation was -0.767% (inactive).

For `OCCN1CCN(CCO)C1=S`, the activation is -3.52% (inactive).

As to `C[C@H](CO)N1C[C@H](C)[C@@H](CN(C)S(=O)(=O)c2ccc(F)cc2)OCc2cnnn2CCCC1=O`, the activation was -9.17% (inactive).

As to `COc1ccc(S(=O)(=O)N(C)C[C@@H]2Oc3ccc(NS(=O)(=O)c4cn(C)cn4)cc3C(=O)N([C@@H](C)CO)C[C@@H]2C)cc1`, the activation is -2% (inactive).

For the compound `COc1cc(NC(=O)C2CCN(c3cnccn3)CC2)cc(OC)c1`, the activation was -4.96% (inactive).

As to `CCC(C)NC(=O)Cn1nc(C(F)(F)F)c2c1CCC2` (stereo unspecified), the activation was 1.68% (inactive).

`O=C(CN1CCN(S(=O)(=O)c2ccc3ccccc3c2)CC1)NC(=O)NC1CCCCC1`: the activation is -2.7% (inactive).

Regarding `Cc1ccc(-c2csc(C(C#N)=C(O)CN3CCN(C(=O)c4ccco4)CC3)n2)cc1`, the activation was 9.93% (inactive).

Take `O=C(c1ccco1)N1CCN(Cc2cccc(C(F)(F)F)c2)CC1`: the activation was 41.8% (active).

For `CC(C)Oc1ccc(CN2CCC2(C)C(=O)NCc2ccc(C(F)(F)F)cc2)cc1` (stereo unspecified), the activation was -5.75% (inactive).

In the case of `O=C(NNc1nc(N2CCCC2)nc(N2CCCC2)n1)c1ccccc1`, the activation was 1.25% (inactive).

In the case of `COc1ccc(-c2ccc3[nH]c4c(c3c2)CCN2C[C@H]3[C@H](C)ON(C)[C@H]3C[C@@H]42)cc1`, the activation was -8.14% (inactive).

Regarding `CCn1cc(CNC(=O)c2cc([N+](=O)[O-])c(C)c([N+](=O)[O-])c2)cn1`, the activation was 1.34% (inactive).

As to `Brc1cnc2ccccc2c1N1CCCCC1`, the activation was -0.246% (inactive).

Take `Nc1ncnc2c1ncn2[C@@H]1O[C@H](C(=O)N2CCCN(Cc3ccccc3F)CC2)[C@@H](O)[C@H]1O`: the activation is -3.13% (inactive).

Regarding `Cn1nc(C(F)(F)F)c(C(=O)Nc2cccc(C(F)(F)F)c2)c1SCc1ccc(Cl)cc1`, the activation is 2.52% (inactive).

Turning to `CCC(=O)OCc1c(C(F)(F)F)nn(C)c1Oc1cccc(C(F)(F)F)c1`, the activation was -2.87% (inactive).

Take `CC(OC(=O)CNS(=O)(=O)/C=C/c1ccccc1)C(=O)Nc1ccc(S(=O)(=O)N2CCCC2)cc1` (stereo unspecified): the activation was 0.137% (inactive).

With `O=C(NC1CCCCC1)C1CC(=O)N(CCc2ccccc2)C1` (stereo unspecified), the activation is -0.239% (inactive).

Regarding `CCC(C(=O)NC1CCCCC1)N(C(=O)c1snc(C(N)=O)c1N)c1ccc(OC)cc1OC` (stereo unspecified), the activation was -1.51% (inactive).

`COC(C[C@H](O)CC(=O)COCc1ccccc1)OC`: the activation is 0.157% (inactive).

Turning to `CCCN(CCc1ccccc1)C1CCc2c(O)cccc2C1` (stereo unspecified), the activation was 56.1% (active).

Regarding `NC(=O)C(Cc1ccccc1)NC(=O)C12CC3CC(CC(C3)C1)C2` (stereo unspecified), the activation was -2.84% (inactive).

With `O=C(CC1SC(=Nc2ccccc2)N(Cc2ccccn2)C1=O)Nc1cccc(Cl)c1` (stereo unspecified), the activation is 0.599% (inactive).

`CCOC(=O)C(NS(=O)(=O)c1ccc(C)cc1)(C(F)(F)F)P(=O)(OCC(C)C)OCC(C)C` (stereo unspecified): the activation is -3.61% (inactive).

In the case of `COc1cccc(CNc2nc(NCc3cccs3)nc3ccsc23)c1`, the activation is -1.88% (inactive).

As for `CCCC(=O)N1CCC1(C)C(=O)NS(=O)(=O)c1ccc(Cl)cc1` (stereo unspecified), the activation was -2.87% (inactive).

Consider `CCCCC(=O)N(C)c1c(CC)nc2c(OCc3ccc(S(C)(=O)=O)cc3)cccn12`, for which the activation was -2.46% (inactive).

For `CCCCN1C(=O)C(=O)N(CC(=O)Nc2cccc(C(C)=O)c2)C1=O`, the activation is -3.6% (inactive).

On to `CC1=C(C(=O)Nc2cccc(C(=O)NCC(C)c3ccccc3)c2)SCCO1` (stereo unspecified), for which the activation was 2.99% (inactive).

For the compound `CC1(C)C(=O)C2(CCCCC2)C(=O)OC1c1cccs1` (stereo unspecified), the activation is -2.99% (inactive).

For `CON(C)S(=O)(=O)c1ccc2c(c1)NC(=O)C1CCCN21` (stereo unspecified), the activation is -0.103% (inactive).

Take `O=C1c2ccccc2C(=O)N1CCC(O)C[N+](=O)[O-]` (stereo unspecified): the activation was -2.92% (inactive).

With `Oc1ccccc1CNc1ncc(Br)cc1Br`, the activation is 0.262% (inactive).

For `CC(C)c1cccc(C(C)C)c1Nc1cn[nH]c1`, the activation is 8.06% (inactive).

On to `O=C(CS(=O)(=O)c1cn(Cc2ccc(Cl)cc2)c2ccccc12)N1CCOCC1`, for which the activation was -7.71% (inactive).

As for `CCOc1ccc(CN2CCC(n3nccc3NC(=O)C3CC3)CC2)cc1CO`, the activation was 4.34% (inactive).

Regarding `O=[N+]([O-])c1ccc(CN2CC(N3CC=CC3)CS2(=O)=O)cc1` (stereo unspecified), the activation was -1.85% (inactive).

Take `COc1ccc(C(=O)NNC(=O)c2cnccn2)cc1[N+](=O)[O-]`: the activation is 4.81% (inactive).

Consider `CCC(=NC1CC(C)(C)NC(C)(C)C1)C1=C(O)CC(C)(C)CC1=O`, for which the activation was 0.839% (inactive).

Consider `CO/N=C/c1cn(-c2ccc(Cl)cc2)nn1`, for which the activation was -5.2% (inactive).

Consider `O=C(Nc1ccc(Cl)c(Cl)c1)N1CC=C(c2ccccc2)CC1`, for which the activation was -2.15% (inactive).

For `CCOc1cc(CN2CCCC(CO)(Cc3ccc(F)cc3F)C2)ccc1OC` (stereo unspecified), the activation was -5.13% (inactive).

Consider `CC(NC(=O)CNC(=O)Cc1cccc2ccccc12)c1ccc(S(N)(=O)=O)cc1` (stereo unspecified), for which the activation was -2.38% (inactive).

With `CC(=O)Nc1ccc(CNc2nc(NCCN(C)C)nc3cc(-c4ccccc4)sc23)cc1`, the activation was -1.9% (inactive).

Turning to `CCN1CCN(C(=O)/C=C\C(=O)O)CC1`, the activation is -0.987% (inactive).

Turning to `C/C(=N\Nc1cccc(C(=O)O)c1)c1ccc2c(c1)Nc1ccccc1S2`, the activation was 41.5% (active).

Consider `COc1ccc(C(C)(O)c2nc(-c3ccc(C)c(C)c3)cs2)cc1` (stereo unspecified), for which the activation was 0.66% (inactive).

With `Cc1ccc(C(=O)O/N=C(\N)c2ccccn2)cc1Cl`, the activation was 5.09% (inactive).

On to `CCOc1ccc(Nc2nc(Cc3nnc(SCC(=O)c4ccc(C)cc4)o3)cs2)cc1`, for which the activation was 0.605% (inactive).

Take `C/C(=N/Nc1nc(-c2ccccc2)c(CC(=O)O)s1)c1ccccc1`: the activation is -4.03% (inactive).
